{"source": "PubChem BioAssay", "note": "For some of these results: Results with a measured potency or affinity are listed apart."}
{"experiment": "blockers of polyQ-driven CASP3 activation – cell-based (AID 1583)", "conditions": "polyglutamine-induced caspase-3 activation, cell assay; stronger effect = higher value;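 tested at 10 µM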", "units": {"inhibition": "%"}}
{"smiles": "O=c1c(-c2ccc(O)cc2)coc2cc(O)ccc12", "inhibition": -30.4}
{"smiles": "O=C(O)c1cc(=O)c2cccc(O)c2[nH]1", "inhibition": -21.7}
{"smiles": "NC(=O)c1cccc(N)c1", "inhibition": -48.2}
{"smiles": "CC(C)=CCc1c2c(c3occ(-c4ccc(O)c(O)c4)c(=O)c3c1O)C=CC(C)(C)O2", "inhibition": -8.52}
{"smiles": "O=C(O)c1cc([N+](=O)[O-])ccc1NCCCc1ccccc1", "inhibition": 58.5}
{"smiles": "CC(=O)c1c(O)c(C)c(O)c2c1OC1=CC(=O)C(C(C)=O)C(=O)C12C", "note": "(centres undefined)", "inhibition": 59.1}
{"smiles": "O=C1C=CC(=C(c2ccc(O)cc2)c2ccc(O)cc2)C=C1", "inhibition": 28.5}
{"smiles": "COc1c(OC)c2occc2c2oc(=O)ccc12", "inhibition": -21}
{"smiles": "CON", "inhibition": -5.62}
{"smiles": "COc1cc(OC)c2ccc(=O)oc2c1", "inhibition": -1.21}
{"smiles": "CC(=O)N[C@@H]1[C@@H](O)[C@H](O)[C@@H](CO)O[C@H]1O", "inhibition": 0.38}
{"smiles": "C[C@]12CCC3c4ccc(OS(=O)(=O)O)cc4CCC3C1CC[C@H]2O", "note": "(some centres undefined)", "inhibition": 8.2}
{"smiles": "CCN1CCCC1CNC(=O)c1cc(S(N)(=O)=O)ccc1OC", "note": "(centres undefined)", "inhibition": 17.6}
{"smiles": "NC1(C(=O)O)CCCC1", "inhibition": 20.1}
{"smiles": "NC1=NCCN1CC(=O)O", "inhibition": 26.8}
{"smiles": "NC(Cn1ccc(=O)c(O)c1)C(=O)O", "note": "(centres undefined)", "inhibition": -4.48}
{"smiles": "COc1cc(C)c2c(=O)cc(-c3ccccc3)oc2c1", "inhibition": 15.2}
{"smiles": "N#Cc1ccc2c(c1)N(CCCN1CCC(O)CC1)c1ccccc1S2", "inhibition": -41.8}
{"smiles": "C=NC(C(=O)NC1C(=O)N2C1SC(C)(C)C2C(=O)O)c1ccccc1", "note": "(centres undefined)", "inhibition": 15.2}
{"smiles": "O=C1c2ccc(O)c(O)c2C(=O)c2c(O)ccc(O)c21", "inhibition": -8.08}
{"experiment": "yeast 75Q aggregation reduction – 75Q-TubU reporter (AID 1593)", "conditions": "Yeast 75Q polyglutamine aggregation reporter"}
{"smiles": "O=c1c(-c2ccc(O)cc2)coc2cc(O)ccc12", "score": 1}
{"smiles": "O=C(O)c1cc(=O)c2cccc(O)c2[nH]1", "score": 0.98}
{"smiles": "NC(=O)c1cccc(N)c1", "score": 1.17}
{"smiles": "CC(C)=CCc1c2c(c3occ(-c4ccc(O)c(O)c4)c(=O)c3c1O)C=CC(C)(C)O2", "score": -0.59}
{"smiles": "O=C(O)c1cc([N+](=O)[O-])ccc1NCCCc1ccccc1", "score": 0.73}
{"smiles": "CC(=O)c1c(O)c(C)c(O)c2c1OC1=CC(=O)C(C(C)=O)C(=O)C12C", "note": "(centres undefined)", "score": 0.79}
{"smiles": "O=C1C=CC(=C(c2ccc(O)cc2)c2ccc(O)cc2)C=C1", "score": 1.1}
{"smiles": "COc1c(OC)c2occc2c2oc(=O)ccc12", "score": 0.45}
{"smiles": "CON", "score": 1.4}
{"smiles": "COc1cc(OC)c2ccc(=O)oc2c1", "score": 0.96}
{"smiles": "CC(=O)N[C@@H]1[C@@H](O)[C@H](O)[C@@H](CO)O[C@H]1O", "score": 1.2}
{"smiles": "C[C@]12CCC3c4ccc(OS(=O)(=O)O)cc4CCC3C1CC[C@H]2O", "note": "(some centres undefined)", "score": 1.49}
{"smiles": "CCN1CCCC1CNC(=O)c1cc(S(N)(=O)=O)ccc1OC", "note": "(centres undefined)", "score": 1.43}
{"smiles": "NC1(C(=O)O)CCCC1", "score": 1.21}
{"smiles": "NC1=NCCN1CC(=O)O", "score": 1.43}
{"smiles": "NC(Cn1ccc(=O)c(O)c1)C(=O)O", "note": "(centres undefined)", "score": 0.73}
{"smiles": "COc1cc(C)c2c(=O)cc(-c3ccccc3)oc2c1", "score": -1.86}
{"smiles": "N#Cc1ccc2c(c1)N(CCCN1CCC(O)CC1)c1ccccc1S2", "score": 1.21}
{"smiles": "C=NC(C(=O)NC1C(=O)N2C1SC(C)(C)C2C(=O)O)c1ccccc1", "note": "(centres undefined)", "score": 0.85}
{"smiles": "O=C1c2ccc(O)c(O)c2C(=O)c2c(O)ccc(O)c21", "score": 1.47}
{"experiment": "restoration of touch response, mutant HTT neurons – whole organism, C. elegans mechanosensory neurons, N-terminal huntingtin (AID 1599)", "conditions": "C. elegans polyQ-huntingtin mechanosensory neurons, stronger effect = higher value"}
{"smiles": "O=c1c(-c2ccc(O)cc2)coc2cc(O)ccc12", "rescue above control": 2.42}
{"smiles": "O=C(O)c1cc(=O)c2cccc(O)c2[nH]1", "rescue above control": -4.01}
{"smiles": "NC(=O)c1cccc(N)c1", "rescue above control": -8.42}
{"smiles": "CC(C)=CCc1c2c(c3occ(-c4ccc(O)c(O)c4)c(=O)c3c1O)C=CC(C)(C)O2", "rescue above control": -11.4}
{"smiles": "O=C(O)c1cc([N+](=O)[O-])ccc1NCCCc1ccccc1", "rescue above control": 1.37}
{"smiles": "CC(=O)c1c(O)c(C)c(O)c2c1OC1=CC(=O)C(C(C)=O)C(=O)C12C", "note": "(centres undefined)", "rescue above control": 1.6}
{"smiles": "O=C1C=CC(=C(c2ccc(O)cc2)c2ccc(O)cc2)C=C1", "rescue above control": -3.26}
{"smiles": "COc1c(OC)c2occc2c2oc(=O)ccc12", "rescue above control": 5.04}
{"smiles": "CON", "rescue above control": -6.41}
{"smiles": "COc1cc(OC)c2ccc(=O)oc2c1", "rescue above control": 0.64}
{"smiles": "CC(=O)N[C@@H]1[C@@H](O)[C@H](O)[C@@H](CO)O[C@H]1O", "rescue above control": 2.33}
{"smiles": "C[C@]12CCC3c4ccc(OS(=O)(=O)O)cc4CCC3C1CC[C@H]2O", "note": "(some centres undefined)", "rescue above control": 11.3}
{"smiles": "CCN1CCCC1CNC(=O)c1cc(S(N)(=O)=O)ccc1OC", "note": "(centres undefined)", "rescue above control": 3.11}
{"smiles": "NC1(C(=O)O)CCCC1", "rescue above control": -10.9}
{"smiles": "NC1=NCCN1CC(=O)O", "rescue above control": 1.68}
{"smiles": "NC(Cn1ccc(=O)c(O)c1)C(=O)O", "note": "(centres undefined)", "rescue above control": -6.31}
{"smiles": "COc1cc(C)c2c(=O)cc(-c3ccccc3)oc2c1", "rescue above control": 16.3}
{"smiles": "N#Cc1ccc2c(c1)N(CCCN1CCC(O)CC1)c1ccccc1S2", "rescue above control": 2.76}
{"smiles": "C=NC(C(=O)NC1C(=O)N2C1SC(C)(C)C2C(=O)O)c1ccccc1", "note": "(centres undefined)", "rescue above control": -2.5}
{"experiment": "blockers of cytochrome c efflux from mitochondria – biochemical, purified mitochondria (AID 1603);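 further: mouse liver mitochondria challenged with calcium chloride; signal normalized to the plate average as 100%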", "conditions": "stronger effect = lower value"}
{"smiles": "O=c1c(-c2ccc(O)cc2)coc2cc(O)ccc12", "cytochrome c release ratio": 0.87}
{"smiles": "O=C(O)c1cc(=O)c2cccc(O)c2[nH]1", "cytochrome c release ratio": 1.01}
{"smiles": "NC(=O)c1cccc(N)c1", "cytochrome c release ratio": 1.08}
{"smiles": "CC(C)=CCc1c2c(c3occ(-c4ccc(O)c(O)c4)c(=O)c3c1O)C=CC(C)(C)O2", "cytochrome c release ratio": 1.28}
{"smiles": "O=C(O)c1cc([N+](=O)[O-])ccc1NCCCc1ccccc1", "cytochrome c release ratio": 0.78}
{"smiles": "CC(=O)c1c(O)c(C)c(O)c2c1OC1=CC(=O)C(C(C)=O)C(=O)C12C", "note": "(centres undefined)", "cytochrome c release ratio": 0.98}
{"smiles": "O=C1C=CC(=C(c2ccc(O)cc2)c2ccc(O)cc2)C=C1", "cytochrome c release ratio": 1.26}
{"smiles": "COc1c(OC)c2occc2c2oc(=O)ccc12", "cytochrome c release ratio": 1}
{"smiles": "CON", "cytochrome c release ratio": 0.58}
{"smiles": "COc1cc(OC)c2ccc(=O)oc2c1", "cytochrome c release ratio": 0.64}
{"smiles": "CC(=O)N[C@@H]1[C@@H](O)[C@H](O)[C@@H](CO)O[C@H]1O", "cytochrome c release ratio": 0.85}
{"smiles": "C[C@]12CCC3c4ccc(OS(=O)(=O)O)cc4CCC3C1CC[C@H]2O", "note": "(some centres undefined)", "cytochrome c release ratio": 0.9}
{"smiles": "CCN1CCCC1CNC(=O)c1cc(S(N)(=O)=O)ccc1OC", "note": "(centres undefined)", "cytochrome c release ratio": 0.88}
{"smiles": "NC1(C(=O)O)CCCC1", "cytochrome c release ratio": 4.67}
{"smiles": "NC1=NCCN1CC(=O)O", "cytochrome c release ratio": 1.01}
{"smiles": "NC(Cn1ccc(=O)c(O)c1)C(=O)O", "note": "(centres undefined)", "cytochrome c release ratio": 0.84}
{"smiles": "COc1cc(C)c2c(=O)cc(-c3ccccc3)oc2c1", "cytochrome c release ratio": 1.19}
{"smiles": "N#Cc1ccc2c(c1)N(CCCN1CCC(O)CC1)c1ccccc1S2", "cytochrome c release ratio": 0.74}
{"smiles": "C=NC(C(=O)NC1C(=O)N2C1SC(C)(C)C2C(=O)O)c1ccccc1", "note": "(centres undefined)", "cytochrome c release ratio": 0.48}
{"smiles": "O=C1c2ccc(O)c(O)c2C(=O)c2c(O)ccc(O)c21", "cytochrome c release ratio": 0.18}
